This is an account of results in ChEMBL document CHEMBL4513216, “Probing the Open Global Health Chemical Diversity Library for Multistage-Active Starting Points for Next-Generation Antimalarials” (ACS Infect Dis, 2020).

Out of some 69,000 compounds screened, about 8,600 (12%) showed an effect of 50% or more. This excerpt belongs to a sample that is enriched for strong results.

This test concerns Plasmodium berghei. Kind of test: Screen against P. berghei liver stage (PbLuc), transformed with Luciferase, at 10uM. The conditions noted are these: tested at 10 uM. The format is functional, HepG2.
As for `Clc1cnccc1N1CCC(OC2CCOCC2)CC1`, the INHIBITION is on record as 48.5%.
For `COCC1CN(c2ccc(Cl)cc2C#N)CCO1` (centres undefined), the INHIBITION is 53.4%.
With `COCC1CN(C(=O)Nc2cc(Cl)ccc2F)CCO1` (centres undefined), the INHIBITION is on record as 8.13%.
As to `COCC1CN(C(=O)Nc2ccc(Cl)cc2Cl)CCO1` (centres undefined), the INHIBITION stood at 6.85%.
To `COCC1CN(c2ccc3c(Cl)ccnc3c2F)CCO1` (centres undefined) belongs 84.2%.
Turning to `O[C@@H]1CCN(CC2CCOC2)[C@H]1Cc1ccccc1` (some centres undefined), the INHIBITION stood at 46.7%.
Consider `CCOCCN1CCN(CCC(=O)N2CCCCC2)CC1`, for which the INHIBITION is reported as 64.1%.
The figure for `CN(C)S(=O)(=O)N1CC(c2nc(N)ncc2-c2ccc(F)cc2)C1` is -20.6%; for `CC(C)n1nc(O)c2c1NC(=O)CSC2c1cnn(C)c1` (centres undefined) it is 9.36%.
To `Cc1ccc(CN2C[C@H](OCC3CCOCC3)[C@H]3COC[C@H]32)o1` belongs -59.9%.
To `CC(C)(C)Nc1c(C2CCCN(C(=O)C3CC3)C2)nc2ccccn12` (centres undefined) belongs 14.05%; to `COc1cc(CN2CCn3c(CO)nnc3C2)ccc1OC(C)C`, 35.2%; to `Cc1cccc(-c2noc(CN3CCc4c(ncn4C4CC4)C3)n2)c1`, 18.3%.
On to `N#Cc1ccc(SCCC(=O)NC(N)=O)cc1`, for which the INHIBITION was found to be -33.4%.
Turning to `Cc1cccc(CNCC2COC3(CCCC3)O2)c1C` (centres undefined), the INHIBITION was found to be 50%.
For the compound `CCCc1noc(-c2ccc(-n3ncc(C(=O)O)c3C)nc2)n1`, the INHIBITION worked out at 7.92%.
As to `C1CCC(c2nn3c(C4CCCO4)nnc3s2)C1` (centres undefined), the INHIBITION was 1.24%.
On to `CCOc1ccc(C(=O)CC(SC2CCCCC2)C(=O)O)cc1` (centres undefined), for which the INHIBITION is given as 16.1%.
The figure for `CC1CCN(C(=O)c2cccc(CN3CCOCC3)c2)CC1` is 8.41%; for `CN(Cc1ccc2c(c1)OCO2)Cc1nc(Cc2ccccc2)no1` it is 9.56%.
The figure for `CN(C)CCN1CCC2(CCN(C(=O)c3ccc(F)cc3)CC2)C1=O` is 56.6%.
To `Cc1oncc1C(=O)N[C@@H]1CN(Cc2ccoc2)C[C@@H]2CCCO[C@@H]21` belongs 43%; to `COc1cc(C(=O)N2CCC3(CC2)Nc2ccccc2NC3=O)ccn1`, 52.1%; to `Cc1ccc(-c2ccnc(NC(c3ncccc3C)C3CC3)n2)c(C)n1` (centres undefined), 51.2%.
As to `c1cnn(CC2CN(c3ncnc4[nH]ccc34)CCO2)c1` (centres undefined), the INHIBITION is 13.3%.
`O=C(C[C@@H]1COC[C@H]2CN(C3CCOCC3)C[C@@H]12)Nc1cnccn1`: the INHIBITION worked out at 42.5%.
With `NC(=O)N1C[C@H]2CN(Cc3nccs3)C[C@H]2C1`, the INHIBITION is 14.8%.
To `CNc1oc(-c2cc(S(=O)(=O)N3CCCCCC3)c(C)o2)nc1C#N` belongs 39.5%; to `c1cncc(C2COC3(CCN(Cc4nccs4)CC3)C2)c1` (centres undefined), 36.2%.
In the case of `COCCC(=O)N1CC2(CCN(Cc3ccncc3)CC2)C1`, the INHIBITION is reported as 47.4%.
To `COc1cccc2c1OCC(CNc1ccc(C)nn1)C2` (centres undefined) belongs 42.7%; to `Cc1nn(C)c2c(NCCCn3cccn3)ncnc12`, -43.4%; to `CC(C)(C)c1ccc(C2(C(=O)NCCS(N)(=O)=O)CC2)cc1`, 68.5%.
To `Cc1nc(COC(=O)c2cccc3c2OCCO3)cs1` belongs 48.8%; to `Cc1ccc(S(=O)(=O)N2CC[C@@H]3C[C@H](NC(=O)c4[nH]ncc4Br)[C@@H]32)cc1`, 35.9%.
On to `Cc1cccc(OCCNC(=O)CN2CCN(C)CC2C)c1` (centres undefined), for which the INHIBITION was -43.415%.
The figure for `Cc1ccc(S(N)(=O)=O)cc1C(=O)NC1CCCN(C)C1` (centres undefined) is 3.46%.
The figure for `O=c1c2ccc(Cl)cc2ncn1CCCN1CCCCC1CO` (centres undefined) is 22.9%; for `Cc1cnn(C2CCCN(C(=O)c3ccc(C(N)=O)cn3)C2)c1` (centres undefined) it is 44.3%; for `COc1ccc(CNC(C)c2cccc(Cl)c2)c(OC)c1OC` (centres undefined) it is 44.3%.
The figure for `O=C(C1CCCCC1)N1C[C@@H]2CCN(c3cnccn3)C[C@@H]2C1` is -15.9%; for `CN1CCc2cc(C(CNS(=O)(=O)c3cccs3)N3CCCC3)ccc21` (centres undefined) it is 20.5%.
Turning to `Cn1cc(C2COC3(CCN(C(=O)c4cccn4C)CC3)C2)cn1` (centres undefined), the INHIBITION is listed as 36.9%.
The figure for `Cc1ccc2nc(C(=O)N3CCC(CCn4cccn4)CC3)cn2c1` is -14.1%; for `CN(Cc1nc(Cc2cccc(C(F)(F)F)c2)no1)C1CCOCC1` it is 22.1%; for `Cn1ccnc1CC1CCCN(C(=O)Cc2ccccc2)C1` (centres undefined) it is 21.9%.
For the compound `COC(=O)C1CCN(C(=O)c2nnc3ccc(C)cc3n2)CC1`, the INHIBITION came to 49.9%.
To `Cn1cc(Cl)cc1C(=O)N1CCC2(CCCN(CC3CCC3)C2=O)C1` (centres undefined) belongs 19.5%.
Turning to `O[C@H]1CCN(CCCOc2ccccc2F)C[C@@]12CCCO2`, the INHIBITION was found to be 33.85%.
On to `O=c1[nH]c(NCc2cccc(OC(F)F)c2)nc2c1CCNC2`, for which the INHIBITION was 88%.
Consider `c1cc(COC[C@H]2CCC[C@]23CNCCO3)ccn1`, for which the INHIBITION is given as 53%.
With `CN1CC(=O)N(c2ccccc2)CC12CCN(CC1CCOCC1)C2` (centres undefined), the INHIBITION is on record as -11.2%.
Turning to `Cn1cc(CN2CCCC23CCN(C(=O)c2ccccc2)CC3)cn1`, the INHIBITION is recorded as -9.18%.
The figure for `Cc1cc(C2CCCN(CCc3ccccn3)C2)n[nH]1` (centres undefined) is -0.0706%.
